# In all, about 110,000 compounds were measured (“z-score”: median about -0.1, highest 2% from about 2 on). The full list was thinned out, with the highest values kept by preference. Activity calls are given as the source filed them.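 How the source made its calls: active means z-score in the third read window above 3 or below -3; inactive means the rest.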
# Target: Metabotropic glutamate receptor 8 (Rattus norvegicus) (UniProt P70579)
# Assay: rat mGluR8 modulators via GIRK flux, primary screen, cell-based, thallium flux, HTS (AID 488969)
# Conditions: HEK293 rat mGluR8, GIRK (G protein-gated inwardly rectifying potassium channel) thallium flux, FluoZin2; at 10 µM; stronger effect = higher value; submaximal glutamate (EC20) added with thallium
# Metabotropic glutamate receptor 8 (Rattus norvegicus), sequence (P70579 whole entry, looked up): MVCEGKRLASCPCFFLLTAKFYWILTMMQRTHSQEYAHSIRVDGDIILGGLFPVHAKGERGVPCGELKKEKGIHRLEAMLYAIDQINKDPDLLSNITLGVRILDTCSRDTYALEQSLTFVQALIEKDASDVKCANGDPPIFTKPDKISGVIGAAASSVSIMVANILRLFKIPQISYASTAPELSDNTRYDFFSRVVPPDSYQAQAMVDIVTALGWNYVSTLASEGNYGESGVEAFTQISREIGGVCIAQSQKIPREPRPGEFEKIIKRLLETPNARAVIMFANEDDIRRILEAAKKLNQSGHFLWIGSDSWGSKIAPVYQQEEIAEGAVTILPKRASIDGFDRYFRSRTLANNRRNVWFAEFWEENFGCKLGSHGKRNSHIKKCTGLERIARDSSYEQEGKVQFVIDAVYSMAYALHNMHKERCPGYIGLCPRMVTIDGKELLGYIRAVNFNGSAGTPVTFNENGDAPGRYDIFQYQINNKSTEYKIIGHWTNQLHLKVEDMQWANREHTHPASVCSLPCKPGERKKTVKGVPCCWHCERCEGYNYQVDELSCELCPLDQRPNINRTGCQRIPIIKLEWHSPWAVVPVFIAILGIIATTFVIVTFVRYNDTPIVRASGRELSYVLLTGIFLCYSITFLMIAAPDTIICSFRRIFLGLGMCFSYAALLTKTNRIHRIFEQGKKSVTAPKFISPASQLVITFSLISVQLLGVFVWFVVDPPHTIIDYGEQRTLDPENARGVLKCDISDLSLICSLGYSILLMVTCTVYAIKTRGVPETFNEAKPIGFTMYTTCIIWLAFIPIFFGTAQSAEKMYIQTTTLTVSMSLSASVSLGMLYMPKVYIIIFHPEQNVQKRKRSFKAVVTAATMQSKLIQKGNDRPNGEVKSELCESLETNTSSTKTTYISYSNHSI
row,Structure (SMILES),z-score
1,O=C(NC(=S)NNC(=O)c1cccs1)c1ccc(Br)o1,4.37 (active)
2,CC(=O)N1CCN(c2ccc(NCc3ccc(F)cc3)cc2)CC1,0.0515
3,Cc1ccc(Nc2n[nH]c(C)c2[N+](=O)[O-])cc1,-0.101
4,O=C(Nc1ncc(Cl)cn1)c1cccs1,0.0318
5,CC(C)(C)Nc1nc2nonc2nc1NC(C)(C)C,-0.28
6,COc1ccc(CN(CCC#N)C(=S)NC(=O)c2ccccc2)cc1,4.49 (active)
7,COc1ccc(OCc2nc(N)nc(Nc3ccccc3)n2)cc1,5.72 (active)
8,Cc1[nH]n(-c2ccccc2)c(=O)c1/C=N/c1ccccn1,2.61
9,CC(c1ccco1)N(C(=O)c1ccccc1NS(=O)(=O)c1cc([N+](=O)[O-])ccc1Cl)c1ccccn1 (configuration not stated),2.18
10,O=C(c1ccco1)N1CCN(Cc2nc3ccccc3c(=O)n2-c2ccc(F)cc2)CC1,0.209
11,COc1ccc(C(C)=O)cc1CN1C(=O)C(C)N(c2ccc(C)cc2)C1=O (configuration not stated),-0.0103
12,CCOC(=O)c1ccc(NC(=S)Nc2ccccc2)cc1,1.7
13,Cc1cc(N2CCOCC2)nc2ccc(NC(=O)CCC(=O)N3CCCC(C)C3)cc12 (configuration not stated),2.7
14,O=[N+]([O-])c1ccc(N2CCN(S(=O)(=O)c3ccc(Cl)cc3)CC2)cc1NCC1CCCO1 (configuration not stated),-0.211
15,O=C(NCc1ccco1)c1cc(-c2ccc3c(c2)OCO3)on1,-0.862
16,CC(=O)Nc1cccc(C(=O)/C=C/c2ccc(/C=C/C(=O)c3cccc(NC(C)=O)c3)cc2)c1,0.033
17,CCCC12CN3CCN(CC(C3)/C1=N\NC(=O)c1ccccc1N)C2,-0.119
18,Brc1ccc(N=C/C=C/C=C/Nc2ccc(Br)cc2)cc1,0.151
19,Cc1ccc(-n2c(Cc3cccn3C)nnc2SCC(=O)Nc2cc(C)on2)cc1,-0.345
20,C/C(N)=C(/C#N)C(=O)CSc1nnnn1-c1ccc(C)cc1,0.331
21,Cc1c(/C=N/NC(N)=O)c2ccccn2c1C(=O)c1ccc(F)cc1,-0.327
22,S=C1NCCc2ccc(Cl)cc2C1c1ccccc1 (configuration not stated),-0.00171
23,CN(C)CCCOC(=O)c1ccc(Cl)cc1Cl,0.77

row,Structure (SMILES),z-score
1,CCCCc1c(O)nc2sccn2c1=O,-0.251
2,Cc1ccnc(NC(=O)c2cccs2)c1,-0.306
3,CCc1ccc(S(=O)(=O)NCc2cn3c(C)csc3n2)s1,0.337
4,Cc1ccc(CSc2ncnc3c2cnn3-c2ccc(C)cc2)cc1,1.75
5,O=C(OCc1ccc([N+](=O)[O-])cc1)C1CCN(S(=O)(=O)c2ccccc2)CC1,-0.136
6,Cc1nc2ccc(NS(=O)(=O)c3ccc4c(c3)OCCO4)cc2s1,3.48 (active)
7,O=C(O/N=C\c1ccc(N2CCCCC2)c([N+](=O)[O-])c1)c1c(F)cccc1F,2.03
8,Cc1cccc(OCC(O)CN2C(C)(C)CC(O)CC2(C)C)c1 (configuration not stated),9.44 (active)
9,COC(=O)c1cc(Cl)c(NC(=O)/C=C/c2ccc(Cl)cc2)cc1OC,-0.0302
10,COc1ccc(NC(=S)NCc2ccco2)cc1,-0.0213
11,COC(=O)N/N=C\c1c(C)nn(-c2ccccc2)c1Cl,-0.389
12,CN(C)c1ccnc(Oc2ccc(C(C)(C)C)cc2)c1C#N,-0.212
13,COc1cccc(C(=O)CSc2nnnn2C)c1,-0.273
14,CCn1c(SCC(=O)Nc2ccc(C(=O)OC)cc2)nc2cccnc21,-0.121
15,CC1CN(S(=O)(=O)c2ccc(C(=O)Nc3nnc(-c4ccc5c(c4)CCCC5)o3)cc2)CC(C)O1 (configuration not stated),2.42
16,COc1ccc(OC(C)C(=O)N2CCC(C)CC2)cc1 (configuration not stated),0.926
17,CCn1c(C)cc(/C=C2/SC(=S)NC2=O)c1C,0.271
18,O=C(Nc1ccc2c(c1)OCO2)C1CCN(Cc2cnn(-c3ccccc3)c2-n2cccc2)CC1,-0.13
19,CC(C(=O)NCCN1C(=O)S/C(=C\c2cccs2)C1=O)N1C(=O)c2ccccc2C1=O (configuration not stated),-0.139
20,C/C(N)=C(/C#N)C(=O)CN1CCCCC1,0.678
21,Fc1ccccc1CNCCC(Cc1ccccc1)c1ccc2c(c1)OCO2 (configuration not stated),0.733
22,O=c1/c(=C/c2ccccn2)sc2nc3ccccc3n12,0.539
23,Cc1ccc2cccc(NC(=S)NC(=O)c3c(Br)cnn3C)c2n1,0.727

row,Structure (SMILES),z-score
1,CNc1c([N+](=O)[O-])cnn1-c1ccc(Cl)cc1Cl,-0.197
2,O=C(CN1C(=O)COc2ccccc21)NCCCN1CCc2ccccc2C1,0.383
3,CC(CC(=O)Nc1ccncc1)c1ccccc1 (configuration not stated),0.044
4,Cc1ccc(C(=O)Nc2nc(-c3cccnc3)cs2)o1,-0.0733
5,Cc1ccc(CN(Cc2ccco2)S(=O)(=O)c2ccc(S(=O)(=O)NCC3CCCO3)cc2)cc1 (configuration not stated),-0.00067
6,O=C(NCCCN1CCCC1)c1ccc(CSCc2cccc(Cl)c2)o1,3.42 (active)
7,COc1cccc(C(=O)OCc2ccccc2C#N)c1O,-0.163
8,CCCC(=O)Nc1c(-c2ccc(OC)cc2)c(=O)c2ccccc2n1C,-0.253
9,CCOC(=O)CN1C(=O)C2(OCCCO2)c2ccccc21,-0.0349
10,COC(=O)Nc1sc2c(c1C(=O)N1CCOCC1)CCC(C)C2 (configuration not stated),0.0522
11,COCC(=O)Nc1ccc([N+](=O)[O-])cc1C,2.3
12,CCN(CC)CCCn1c(=S)[nH]c2ccc(Cl)cc2c1=O,0.0726
13,CC(C)N=c1scc(-c2cccs2)n1/N=C/c1ccc(O)c(O)c1O,4.07 (active)
14,O=C1C2ON(c3ccccc3)C(c3ccncc3)C2C(=O)N1c1ccc(N2CCOCC2)cc1 (configuration not stated),-0.522
15,COc1ccc(Nc2ncnc3c2cnn3Cc2ccccc2)cc1OC,-0.181
16,CN1CCc2c(sc(N)c2C(N)=O)C1,-0.167
17,Cc1cccc(-n2c(-c3ccco3)nc3nc4ccccc4nc32)c1,-0.0341
18,O=C(Cn1nnc(-c2ccccc2F)n1)Nc1ccc2c(c1)OCO2,2.41
19,CC1CCc2nn(CC(=O)N3CCc4ccccc43)cc2C1 (configuration not stated),0.16
20,CCC(=O)N/C(=N\OCc1ccc(F)cc1)c1nonc1NC(=O)CC,-0.064
21,Fc1cccc2sc(Nc3nnc(-c4ccco4)o3)nc12,16 (active)
22,Cc1cc(C)c(NC(=O)c2ccc(S(=O)(=O)N(C)C)cc2)c(C)n1,-1.73
23,O=C(Nc1ccc(N2CCOCC2)cc1)C1CCCN(S(=O)(=O)c2ccccc2)C1 (configuration not stated),0.446

row,Structure (SMILES),z-score
1,O=C(COc1ccccc1)Nc1ccc2c(c1)Cc1cc(NC(=O)COc3ccccc3)ccc1-2,-0.155
2,COCCNC(=O)C(c1cccs1)N(C(=O)Cn1nnc2ccccc21)c1ccc(OC)cc1 (configuration not stated),0.0248
3,COC(=O)c1c(NC(=O)c2ccco2)sc2c1CCC2,-0.464
4,CCOC(=O)c1ccc(NC(=O)CSc2nnc(COc3ccccc3)n2C)cc1,-0.177
5,CCN1C(=O)CC(N2CCC(Nc3ccc(OC)cc3)CC2)C1=O (configuration not stated),0.0918
6,c1cncc(-c2nnc(-c3ccco3)o2)c1,-0.101
7,CCN(CC)S(=O)(=O)c1cccc(S(=O)(=O)N2CCCCC2)c1,-0.121
8,O=C(NC(=S)N1CCCCC1)c1cccs1,0.578
9,CC(=O)N1c2ccccc2Oc2cc3ccccc3cc21,-0.261
10,CCOC(=O)N1CCN(c2cc3[nH]c(=S)[nH]c3cc2F)CC1,-0.482
11,COC(=O)c1ccc(CSc2ccc3nnc(-c4cccc(F)c4)n3n2)o1,-0.901
12,CCN1CCN(c2cc(C)c3cc(NC(=O)c4ccncc4)ccc3n2)CC1,1.22
13,COc1ccc(CNC(=O)CCSCc2ccccc2Cl)c(OC)c1,-0.407
14,C=C(C)C1CC=C(C)/C(=N/NC(=O)COc2ccc(C)cc2)C1 (configuration not stated),1.47
15,O=C(NCC1CCCO1)C1CCN(S(=O)(=O)c2cccc3cccnc23)CC1 (configuration not stated),-0.104
16,CCCNC(=O)C(NS(=O)(=O)c1cccc2nsnc12)c1ccccc1 (configuration not stated),-0.0978
17,O=C(Cn1c(=O)[nH]c2ccsc2c1=O)NC1CCCCCC1,8.37 (active)
18,CCC(C)(C)C1CCC(=NNC(=O)c2ccoc2C)CC1 (configuration not stated),-0.259
19,Cn1ccnc1SCC(=O)Nc1ccc(Oc2ccccc2)cc1,2.29
20,CCc1nnc(NC(=O)CSc2nc(-c3ccccc3)cc(-c3ccc(OC)cc3)c2C#N)s1,-0.249
21,C=CCSC1=N/C(=C\c2ccsc2)C(=O)S1,-0.538
22,Fc1ccccc1N1CCN(CCCNc2ccc3nncn3n2)CC1,0.731
23,COc1ccccc1N1CCN(Cc2cc(Br)c(O)c3ncccc23)CC1,3.32 (active)

row,Structure (SMILES),z-score
1,Cc1ccc(NC(=O)N2CCCN(Cc3ccc(F)cc3)C2)cc1C,-0.435
2,S=c1[nH]nc(-c2ccco2)n1/N=C/c1ccc(Br)s1,4.39 (active)
3,Cc1ccc2nc(N3C(=O)C(O)=C(C(=O)c4ccco4)C3c3cccs3)sc2c1 (configuration not stated),-1.09
4,COc1cc(CNCCc2c[nH]c3ccccc23)ccc1OCc1ccc(F)cc1,3.41 (active)
5,O=C1/C(=C/c2cccnc2)Oc2cc(OS(=O)(=O)c3ccc(Cl)cc3)ccc21,0.0689
6,CCN(CCNC(=O)C1CCN(Cc2nc(-c3ccc(Cl)cc3)oc2C)CC1)c1ccccc1,1.3
7,O=C1CC(C(=O)Nc2ccc(Br)cc2)C2(CCCC2)O1 (configuration not stated),2.34
8,N#CC1(Cc2ccc(Cl)cc2)c2ccccc2C=CN1C(=O)c1ccccc1 (configuration not stated),-0.14
9,COc1cc(CNc2ccc(N3CCCC3)cc2)ccc1OCc1ccccc1F,-0.289
10,Cn1cnnc1SC(C(=O)Nc1ccc(F)cc1)c1ccccc1 (configuration not stated),-0.0653
11,COc1ccc(CN(C(=O)CO/N=C/c2ccccc2)c2ccccc2C(=O)O)cc1,-0.413
12,O=C(CSc1ccc(Cl)cc1)N1CCN(c2ccc(Cl)cc2[N+](=O)[O-])CC1,-0.109
13,COn1c(=O)c(-c2ccc(Cl)cc2)[n+]([O-])c2ccccc21,-0.503
14,Cc1ccc(-c2cc(-c3n[nH]c(=S)o3)c3ccccc3n2)cc1,8.6 (active)
15,COc1cc(C)c(S(=O)(=O)N2CCOCC2)cc1C(C)C,0.397
16,COc1ccccc1C(=O)COC(=O)c1ccccc1OCC(=O)Nc1ccc(SC(F)F)cc1,1.1
17,C/C(=N\NC(=O)c1ccc(Cl)c(Cl)c1)c1ccc(Br)s1,1.19
18,O=C(Nc1nnc(-c2cccs2)o1)c1ccco1,-0.203
19,CS(=O)(=O)NCC(c1cccnc1)N1CCN(c2ccc(F)cc2)CC1 (configuration not stated),-0.636
20,O=S(=O)(Cc1ccccc1Cl)CC(O)COc1ccccc1Cl (configuration not stated),-0.273

# Reference: PubChem BioAssay AID488969 (Vanderbilt High Throughput Screening Facility, 2010)
